High-throughput results: PubChem, National Center for Advancing Translational Sciences (NCATS)
This is one part of a sample in which hits are shown more often than they occur.
KDM5B inhibitor = KDM5B demethylase inhibition. KDM5B demethylase, FDH-coupled NADH fluorescence (FDH is formaldehyde dehydrogenase). Potency, µM (titrated, usually from 57.7 µM), usual class: inhibitors. hit rate 2.6% among 220,000; active = well fitted inhibition curve with a large enough effect; also: 0% is about no effect; nearly all actives have a fitted effect of over 70% in size
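KDM5BΔAP (200 nM final) in 50 mM HEPES pH 7.5, 0.01% Tween-20 was preincubated 10 min at RT with compound over a concentration range. Substrate mix (H3K4me3 12.5 µM, α-KG 25 µM, Fe²⁺, ascorbate, NAD⁺, FDH) was added, and NADH fluorescence change over 30 min gave dose-response curves.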
* hit, by the source's call; i = inactive. Potency is read from the fitted curve at half-maximal effect.

SMILES | KDM5B inhibitor
CCOc1ccc(Cl)cc1CN(C)CC1(O)CCCNC1 (centres undefined) | i
COCCNC(=O)C(NC(=O)CC(C)C)C1CCN(C(=O)c2ccc3c(c2)OCO3)CC1 (centres undefined) | i
CCCCN1CCN(C(=O)CCc2cc3ccc(C)cc3[nH]c2=O)CC1 | i
CN(C)Cc1ccc(-c2cc3c(ccn3Cc3cccnc3)c(C3=CCOCC3)n2)cc1 | 35µM*
Cc1nnc(-c2cc(-c3cccc(F)c3)ccn2)n1CCc1ccccc1 | i
CN1CCN(S(=O)(=O)c2cc3cc(Cl)ccc3oc2=O)CC1 | i
Cc1cc(C)n(CCc2c(-c3ccccc3)ncn2CCCc2cccnc2)n1 | i
COc1ccc2cc(CN3CCCC(C#N)C3)c(-c3cccs3)nc2c1 (centres undefined) | 32µM*
CCn1nccc1C(=O)N1CCCn2cc(-c3ccccc3F)nc21 | i
CC(=O)N1C[C@@H]2CCCN3CCC[C@@H]([C@H]23)[C@H]1CCCC(=O)NCCN(C)C | 28µM*
O=C(CC(c1ccccc1)S(=O)(=O)c1ccccc1)c1ccc(F)cc1 (centres undefined) | i
COc1ccc(-c2nc(C)c(C)cc2C#N)c2cccnc12 | 32µM*
COc1ccc2[nH]c3c(c2c1)CCNC31CCN(C(=O)Cn2c(=O)oc3ccccc32)CC1 | 20µM*
Cc1noc2nc(-c3ccc(F)cc3)cc(C(=O)NCc3ccc(N4CCOCC4)nc3)c12 | i
O=C(c1ccn2cncc2c1)N1CCOCC1 | i
O=C(c1ccccc1OCc1nc(-c2ccccc2)no1)N1CCC(N2CCCCC2)CC1 | i
CC(=O)Nc1ccc(-c2nc(N3CCCCC3)sc2C)cc1 | i
CCc1ncc(-c2c(-c3ccccc3)ncn2CCCOc2cccnc2)cn1 | i
O=c1[nH]c(=O)n(CCc2ccccc2)c2nccc(-c3ccccc3)c12 | i
COc1ccc2c(ccn2CCC(=O)Nc2ccc3c(c2)C(=O)N2CCC[C@H]2C(=O)N3)c1 | i
O=C(Cc1ccsc1)N1CCC2(CC1)CN(c1ccncn1)CC2CO (centres undefined) | i
CC(C)(C)c1ccc(O)c(NC(=O)CC(C(=O)O)c2ccc(F)cc2)c1 (centres undefined) | i
FC(F)(F)c1cccc(NC(=S)NCCc2ccncc2)c1 | i
Cc1cc(C)cc(OCC(=O)N2CCC(c3nc4ccccc4s3)CC2)c1 | i
COc1cccc(-c2noc(CC3CCN(C(=O)c4cccc(Cl)c4)CC3)n2)c1 | i
SMILES | KDM5B inhibitor
Cn1c(=O)[nH]c(=O)c2c1nc(N1CCN(CC(N)=O)CC1)n2Cc1ccccc1 | i
Cc1cc(C)n2nc(CC(=O)NCc3cc(-c4ccco4)on3)nc2n1 | i
O=S1(=O)NCC2(CCCN(Cc3ccccn3)C2)Oc2ncccc21 (centres undefined) | i
COC(=O)C1=C(CN2CCCCC2)NC(=O)NC1c1ccc(C)cc1 (centres undefined) | i
CC(SC1CCCC1)C(=O)Nc1cccc(C#N)c1 (centres undefined) | i
CC(C)CNC(=O)c1cc(C2CC2)nc2c1c(C1CCCN1)nn2C (centres undefined) | 79µM*
COc1ccc(-c2csc3ncnc(Nc4cc(OC)c(OC)c(OC)c4)c23)cc1 | i
COc1ccccc1-c1ncc2c(n1)OCCN(Cc1ccc(F)cc1F)C2=O | 35µM*
Cc1ccc(-c2nc(CNC(=O)c3ccccc3)c(C)o2)cc1 | i
NC(=O)NNC(=S)NC12CC3CC(CC(C3)C1)C2 | i
CCC(=O)C1=C(c2ccc(OC)cc2)N(C(=O)CC)n2cnnc2S1 | i
CCOCCCNCc1cc(=O)oc2ccc3ccccc3c12 | i
C/C(=N\O)C1(C)CC2=C(CCCC2(C)C)CC1C (centres undefined) | i
O=C(NCCOc1ccccc1)c1nc2c(o1)CCN(Cc1ccsc1)CC2 | i
Cc1ccc([S+](=O)([O-])c2nnn3c2nc(NC2CC2)c2ccccc23)cc1 | i
CN(C)CCC(=O)N1Cc2ccccc2CC2(CCCN(CC3CCOCC3)C2)C1 (centres undefined) | i
CCCCNC(=O)Cc1csc2nc(C)c(-c3cc(C)n(-c4ccc(F)cc4)n3)c(=O)n12 | 28µM*
Cn1cccc1/C=N/N1CCN(Cc2ccccc2)CC1 | i
C=CCN(Cc1nc(-c2ccccc2)no1)Cc1nccn1C | i
CCCCCCCCS(=O)(=O)CCCCO | i
O=C(O)Cn1cc(C(C(=O)O)N2CCN(CC(=O)N3CCCC3)CC2)c2ccc(F)cc21 (centres undefined) | i
COc1ccc(CN2Cc3[nH]nc(-c4ccnn4C)c3CC2=O)cc1 | i
CCC(C)[C@H](NC(=O)Nc1cc(-c2n[nH]c(=O)c3ccccc23)ccc1C)C(=O)OC (some centres undefined) | i
COc1ccc(OC)c(CN2CCNc3cc(Nc4ccccc4)ncc3C2)c1 | i
Cc1ccc(-c2noc(-c3ccc(Br)cc3)n2)s1 | i
SMILES | KDM5B inhibitor
CC1(C(=O)NC2CCOCC2)COCc2cnc(Nc3ccccc3)nc21 (centres undefined) | i
CC1(C)C(=O)N(Cc2ccc(O)cc2)[C@H]2CN(CCCc3ccccc3)C[C@H]2[S+]1(=O)[O-] | i
O=C(CCC1CCCC1)N1CCCCCC1c1nc(-c2ccncc2)no1 (centres undefined) | i
Cc1c(NC(=O)CC23CC4CC(CC(C4)C2)C3)cccc1-c1nc2ncccc2o1 | i
COc1ccc(CN(CC(F)(F)F)C(=O)c2cnc3ccccc3n2)cc1 | i
Cc1cccc(N=C2NN=C(c3c[nH]c(C(=O)N4CCCC4)c3)CS2)c1 | i
O=S(=O)(c1cccnc1)N1CCCC2(C1)Nc1cccnc1NC2=NCc1ccccc1 (centres undefined) | 28µM*
CCNC(=O)N1CCC(Oc2ncccc2C(=O)N(C)C)C1 (centres undefined) | i
O=C(NCc1ccncc1)c1cc(C2CC2)nc2ccccc12 | i
CC(C)C[C@@H]1N[C@H](C(=O)NCc2ccccc2)Cc2cn(Cc3ccncc3)c3cccc1c23 | i
O=C(Cc1csc(-c2ccccc2)n1)N[C@H](c1ccccn1)C1CC(O)C1 (some centres undefined) | 25µM*
CCNC(=O)c1cc(NC(=O)C(C)C)cc2nc(C)ccc12 | 25µM*
CN1CC2(CCCN(Cc3ccc(-c4ccccn4)cc3)C2)OC1=O (centres undefined) | i
CCCCCCCCCCCCS(=O)CC(Cl)CO (centres undefined) | i
O=C(N/N=C/c1cccs1)c1cccc(N/N=C/c2cccs2)c1 | i
Cc1noc(C)c1-c1cc(-c2ccc(N3CCOCC3)nc2)cn2cncc12 | 32µM*
C[C@@H]1C(=O)O[C@H]2[C@H]1CC[C@@]1(C)Cc3sc(NC(=O)CCC(=O)O)nc3[C@@H](C)[C@H]21 | i
COc1ccc(Cl)cc1C(=O)N1C[C@@H](CO)[C@H](c2ccncc2)C1 | i
CC(NC(=O)c1ccc2c(c1)NC(=O)CS2)c1ccc2c(c1)OCO2 (centres undefined) | i
COc1ccc(-c2noc([C@@H](C)NC(=O)c3nc4ccccc4[nH]3)c2C(=O)O)cc1 | 28µM*
Cc1cc(-c2cc3c(cn2)CN(Cc2ccc(F)c(F)c2)CCN3)ccn1 | i
Cc1cccc2sc(NC(=O)c3ccc[n+]([O-])c3)nc12 | i
COc1ccc(-c2noc([C@@H]3CCCN3C(=O)c3ccc(F)c(Cl)c3)n2)cc1 | i
O=C(CN1CCCc2cc(F)cc(F)c21)Nc1cccc2nsnc12 | i
O=C(Cc1cccs1)N1CCSCC1 | i
C/C(=N\NC(=O)C1CCCCC1)c1ccc(NC(=O)c2ccc(Cl)s2)cc1 | i
